Most compounds without a hit are left out; they make up all but 28% or so of the library.
CYP2C19 inhib = human CYP2C19 inhibition; P33261; AID 778; inhibition, % at 5 µM; CYP2C19 Supersomes, luciferin-H EGE luminescence, 30 min; actives 21% (n = 96,000);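 active = CYP2C19 inhibition above a set limit at 5 µM in the primary screen, cut at about 50% in these data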;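 also: plate controls were negative control wells for no effect and 2.5 mM tranylcypromine positive control for full effect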
CD11b adhes inh = inhibitors of human CD11b/CD18 binding to fibrinogen. P05107+P11215. K562 CD11b/CD18 adhesion to fibrinogen, ATPlite luminescence; Mn2+ added to activate the integrin. inhibition, % at 10 µM. actives 0.54% (n = 93,000);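 active = primary inhibition of 50% or more at 10 µM, then 40% or more on retest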
CYP2C9 inhib = blocks human cytochrome P450 2C9 | AID 777 | CYP2C9 Supersomes, luciferin-H conversion, luminescence | inhibition, % at 5 µM | actives 20% (n = 96,000) | P11712;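 active = blocking of liver enzyme CYP2C9 beyond about 50% at 5 µM, limit read from the data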
Target sequence (P11712 whole entry, looked up): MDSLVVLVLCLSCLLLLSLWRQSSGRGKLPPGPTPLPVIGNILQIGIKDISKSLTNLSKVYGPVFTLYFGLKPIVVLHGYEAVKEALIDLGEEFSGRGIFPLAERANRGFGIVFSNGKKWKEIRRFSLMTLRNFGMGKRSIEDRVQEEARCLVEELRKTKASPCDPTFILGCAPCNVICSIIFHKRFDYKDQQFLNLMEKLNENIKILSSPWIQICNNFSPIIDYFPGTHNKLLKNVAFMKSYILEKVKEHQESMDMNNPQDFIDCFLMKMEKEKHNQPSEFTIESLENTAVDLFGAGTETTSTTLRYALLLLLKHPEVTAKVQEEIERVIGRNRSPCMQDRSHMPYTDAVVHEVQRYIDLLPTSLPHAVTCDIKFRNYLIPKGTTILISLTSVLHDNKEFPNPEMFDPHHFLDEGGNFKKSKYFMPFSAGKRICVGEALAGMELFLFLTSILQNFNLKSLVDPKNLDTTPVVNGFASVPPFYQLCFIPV
CYP2C19 act = cytochrome P450 2C19 (human) activation | P33261 | recombinant CYP2C19, luciferin-H EGE luminescence; hits give high values; 0 = fully inhibited enzyme, 1 = untreated enzyme | activation factor at 5 µM | 96,000 tested, under 10 active;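 active = activation factor of at least 2 at 5 µM in the primary screen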;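 also: 0 = wells with 2.5 mM tranylcypromine and 1 = vehicle-only wells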
CYP2C9 activ = CYP2C9 (human) activation | AID 1024 | activation factor at 5 µM | actives 1.4% (n = 96,000) | P11712 | recombinant CYP2C9, luciferin-H conversion, luminescence; hits give high values; factor 1 = untreated enzyme, 0 = blocked;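 active = activation factor of 2 or more for CYP2C9 at a 5 µM dose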;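 also: 0 = sulfaphenazole-blocked wells and 1 = vehicle-only wells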
Mac1 fbg enh = enhancers of human CD11b/CD18 binding to fibrinogen; AID 1499; K562 CD11b/CD18 adhesion to fibrinogen, ATPlite luminescence; P05107+P11215; activation, % at 10 µM; actives 0.07% (n = 93,000);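 active = 10 µM primary screen giving 50% or more activity, confirmed by 40% or more on retest at that dose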
* = called active by the depositor; . = no result shown.

SMILES	CYP2C19 inhib	CD11b adhes inh	CYP2C9 inhib	CYP2C19 act	CYP2C9 activ	Mac1 fbg enh
CCc1ccc(-c2nc(CN3CCCC(C(=O)O)C3)c(C)o2)cc1 (configuration not stated)	3	-18	10	1	0.9	-1
COc1cc(CNC2CCCC2)cc(Cl)c1OCc1ccccc1F	96*	47	6	0	0.9	1
Cc1ccc(-c2nc(C3CCCN(S(=O)(=O)c4ccc(C(C)(C)C)cc4)C3)no2)cc1 (configuration not stated)	5	-1	-33	0.9	1.3	0
CCc1nc(NCCN2CCOCC2)c2oc3ccccc3c2n1	57*	-14	37	0.4	0.6	-2
COC(=O)c1ccccc1NC(=O)Cn1cnc2c(cnn2-c2ccccc2)c1=O	-9	-2	10	1.1	0.9	-4
Cc1ccc2c(c1)N(Cc1ccncc1)C(=O)C(C)O2 (configuration not stated)	81*	-11	89*	0.2	0.1	-4
COc1ccc(NC(=O)C(=O)N/N=C/c2cc(C)n(-c3cccc(Cl)c3Cl)c2C)c(OC)c1	72*	30	33	0.3	0.7	-5
CCCOC(=O)c1ccc(NS(=O)(=O)c2cccs2)cc1	-14	41	100*	1.1	0	-2
Cc1ccc(CN(CC(=O)N/N=C/c2ccccc2[N+](=O)[O-])S(=O)(=O)c2ccc(C)cc2)cc1	97*	10	85*	0	0.2	0
CN1C(=O)C(O)(c2sc(N)nc2-c2ccccc2)c2ccccc21 (configuration not stated)	26	-15	12	0.7	0.9	-4
O=C(Nc1ccsc1C(=O)NC1CCCCC1)c1ccccc1	-6	0	10	1.1	0.9	-4
O=C(Nc1ccc(Oc2ccccc2)cc1)c1cnc2n(c1=O)CCS2	1	3	5	1	0.9	3
CC(=O)N1CCN(c2ccccc2NC(=O)c2cc(Br)ccc2Cl)CC1	36	-32	59*	0.6	0.4	27
CCOC(=O)N1CCN(S(=O)(=O)c2ccc(OCC)c(C)c2)CC1	96*	-6	-66	0	1.7	6
Cc1cc(-c2csc(N)n2)c(C)n1CCC(C)C	95*	-21	81*	0	0.2	7
O=C(N/N=C/c1cccs1)C1COc2ccccc2O1 (configuration not stated)	82*	10	45	0.2	0.6	-2
O=C(NCCCn1ccnc1)c1sc2cccc(F)c2c1Cl	96*	1	91*	0	0.1	-2
Cc1noc(C)c1S(=O)(=O)N1CCC(C(=O)NCCC2=CCCCC2)CC1	0	6	6	1	0.9	-1
NC(=O)c1nn(-c2ccccc2)c(=O)cc1O	-8	6	-6	1.1	1.1	7
CCN1CCN(C2=NC(=O)/C(=C/c3ccc(C)o3)S2)CC1	-2	-7	-48	1	1.5	-2
Cn1c(=O)c2c(nc(N3CCNCC3)n2Cc2cccc3ccccc23)n(C)c1=O	-12	-7	-8	1.1	1.1	0
O=C1c2cccc3cccc(c23)C(=O)N1c1nccs1	-4	21	-25	1	1.3	1
Cc1ccccc1S(=O)(=O)Cc1ccc(C(=O)N2CCN(c3ncccn3)CC2)o1	92*	9	84*	0.1	0.2	-1
Cc1ccc(OC(=O)CCC(=O)N2CCc3ccccc32)cc1	-1	9	-18	1	1.2	-1
COc1ccc(Cl)cc1S(=O)(=O)n1cnc2ccccc21	78*	-1	31	0.2	0.7	3
SMILES	CYP2C19 inhib	CD11b adhes inh	CYP2C9 inhib	CYP2C19 act	CYP2C9 activ	Mac1 fbg enh
Cc1ccnc2c(N3C(=O)C4C5c6ccccc6C(c6ccccc65)C4C3=O)cccc12 (configuration not stated)	38	21	20	0.6	0.8	-2
O=C(Cc1cccs1)NCc1ccccc1	41	8	3	0.6	1	0
C=CCn1c(O)c(N=NC(=O)c2ccc3c(c2)OCO3)c2ccccc21	2	.	-4	1	1	.
CCOc1ccccc1-c1nnc(SCC(=O)NC2CC3CCC2C3)n1CC (configuration not stated)	77*	3	47	0.2	0.5	8
CCOc1ccc(-c2nnc3ccc(SCC(=O)N4CCCCC4)nn23)cc1	5	-36	29	1	0.7	-1
Cc1cccc(-c2c3c(=O)n(C)c(=O)n(C)c3cn2C(C)C)c1	22	-2	57*	0.8	0.4	-1
CCc1ccc(CNCCSc2nnnn2C)cc1	70*	15	7	0.3	0.9	2
O=C(NC1CCCC1)c1ccc2nc(-c3ccco3)c(-c3ccco3)nc2c1	22	6	59*	0.8	0.4	-3
CCOC(=O)C1C(=O)NC(c2ccccc2)=NC1c1ccccc1 (configuration not stated)	31	.	25	0.7	0.7	.
Cc1ccc(/C=C2\CCC3=C2OC(N)=C(C#N)C3c2ccc(C)cc2)cc1 (configuration not stated)	-1	-13	56*	1	0.4	-2
Cc1cc(C)n(CCCNCC(O)c2ccccc2)n1 (configuration not stated)	8	26	5	0.9	1	-1
CCCCCC(=O)N1CCCC(c2nc(-c3ccc(OC)cc3)no2)C1 (configuration not stated)	64*	.	67*	0.4	0.3	.
Cc1cc(C)n(CNc2nc(C(F)(F)F)cs2)n1	17	1	1	0.8	1	-4
CCc1nnc(NC(=O)c2ccc(-c3cccc(C(F)(F)F)c3)o2)s1	34	-4	7	0.7	0.9	-4
CN(C)S(=O)(=O)c1ccc(NC(=O)CN2CCN(C(c3ccccc3)c3ccccc3)CC2)cc1	-4	-14	3	1	1	0
CCn1c(SCC(=O)Nc2oc(-c3ccccc3)c(-c3ccccc3)c2C#N)nnc1-c1ccco1	94*	23	96*	0.1	0	2
CCOc1ccc(NC(=O)C2CCC(N3C(=O)C4CC=CCC4C3=O)CC2)cc1 (configuration not stated)	52*	-11	52*	0.5	0.5	0
CCCNC(=O)c1ccc(SC)cc1OC	30	-13	0	0.7	1	3
CCOC(=O)c1c(N)sc(C(=O)N(C)C)c1C	47	-3	-32	0.5	1.3	-2
CCN(CC)CC(=O)n1c2c(c3ccccc31)CCCC2	37	22	-16	0.6	1.2	7
O=C(NC(Nc1cc(C(F)(F)F)ccc1Cl)C(=O)c1ccccc1)c1ccccc1 (configuration not stated)	7	.	-5	0.9	1	.

Screening data from PubChem.
